PubChem BioAssay
Active and inactive are the calls of the source.

Key:
[1] = optical density shifts of acrAB sulA E. coli – strain DRC41, OD650, 48 h, E. coli filamentation inducer project, primary screen (AID 1152); conditions: higher = more signal, called active from +8 up or from −8 down;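 note: E. coli MC1000 strain DRC41 lacking acrAB efflux pump and sulA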
[2] = probe aLefty1 binding on compound microarray – biochemical, small-molecule microarray, 635/667 nm fluorescence, primary screen (AID 1153); conditions: higher = more signal;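 note: score merges spot fluorescence with signal-to-noise ratio from the scanned slide images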
[3] = plasmodial surface anion channel blockers, osmotic lysis – cell-based, P. falciparum Indochina, OD700, 1 h, primary screen (AID 1154); conditions: P. falciparum Indochina infected RBC osmotic lysis, higher = more signal, called active from +8 up or from −8 down
[4] = plasmodial surface anion channel blockers, osmotic lysis – cell-based, P. falciparum Indochina, OD700, 2 h, primary screen (AID 1155);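 note: lysis reports solute entry through the parasite surface anion channel PSAC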; conditions: P. falciparum Indochina infected erythrocytes, higher = more signal, called active from +8 up or from −8 down
[5] = changes in parasitized red cell lysis, either direction – P. falciparum Indochina, OD700, 3 h, PSAC antagonist project, primary screen (AID 1156); conditions: P. falciparum-infected erythrocytes, osmotic lysis, higher = more signal, called active from +8 up or from −8 down
[6] = plasmodial surface anion channel blockers, osmotic lysis – cell-based, P. falciparum Indochina, OD700, 18 h, primary screen (AID 1157); conditions: P. falciparum Indochina infected erythrocytes, osmotic lysis OD700, 18 h; higher = more signal, called active from +8 up or from −8 down
[7] = S6 kinase pathway phospho-S6 level changes – cell-based, A549, cytoblot, luminescence, serum-stimulated, primary screen (AID 1158); conditions: 5 h, higher = more signal;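 note: serum-stimulated A549 lung adenocarcinoma cells; signal is phosphorylated S6 detected by cytoblot immunostaining with HRP secondary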
[8] = biological target: NADPH oxidase 2 (Homo sapiens) (UniProt P04839); test: compounds shifting NOX2 Amplex Red fluorescence – cell-based, HEK293-NOX2, PMA-stimulated, NOX inhibitor project, primary screen (AID 1159); conditions: 45 min, higher = more signal, called active from +8 up or from −8 down; note: test concentration not given here
Sequence of NADPH oxidase 2 (Homo sapiens) (P04839 whole entry, looked up): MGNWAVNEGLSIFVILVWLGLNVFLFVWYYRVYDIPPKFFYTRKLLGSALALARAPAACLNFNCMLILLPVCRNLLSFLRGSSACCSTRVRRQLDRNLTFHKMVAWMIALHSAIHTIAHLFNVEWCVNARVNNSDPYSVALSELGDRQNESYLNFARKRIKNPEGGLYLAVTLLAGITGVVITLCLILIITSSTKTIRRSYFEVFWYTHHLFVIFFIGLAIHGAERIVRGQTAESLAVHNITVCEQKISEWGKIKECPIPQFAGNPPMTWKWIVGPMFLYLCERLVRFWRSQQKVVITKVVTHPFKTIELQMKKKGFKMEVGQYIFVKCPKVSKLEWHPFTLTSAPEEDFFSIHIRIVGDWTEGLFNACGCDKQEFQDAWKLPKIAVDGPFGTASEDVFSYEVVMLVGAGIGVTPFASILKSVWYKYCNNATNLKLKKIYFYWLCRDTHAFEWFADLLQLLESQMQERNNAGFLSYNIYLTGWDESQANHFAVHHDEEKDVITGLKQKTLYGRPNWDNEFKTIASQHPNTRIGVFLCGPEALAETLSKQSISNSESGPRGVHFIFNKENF

[9] = biological target: NADPH oxidase 4 (Homo sapiens) (UniProt Q9NPH5); test: compounds shifting NOX4 Amplex Red fluorescence – cell-based, HEK293-NOX4, tetracycline-induced, NOX inhibitor project, primary screen (AID 1160); conditions: HEK293-NOX4, Amplex Red H2O2 fluorescence, 45 min; higher = more signal, called active from +8 up or from −8 down
Sequence of NADPH oxidase 4 (Homo sapiens) (Q9NPH5 whole entry, looked up): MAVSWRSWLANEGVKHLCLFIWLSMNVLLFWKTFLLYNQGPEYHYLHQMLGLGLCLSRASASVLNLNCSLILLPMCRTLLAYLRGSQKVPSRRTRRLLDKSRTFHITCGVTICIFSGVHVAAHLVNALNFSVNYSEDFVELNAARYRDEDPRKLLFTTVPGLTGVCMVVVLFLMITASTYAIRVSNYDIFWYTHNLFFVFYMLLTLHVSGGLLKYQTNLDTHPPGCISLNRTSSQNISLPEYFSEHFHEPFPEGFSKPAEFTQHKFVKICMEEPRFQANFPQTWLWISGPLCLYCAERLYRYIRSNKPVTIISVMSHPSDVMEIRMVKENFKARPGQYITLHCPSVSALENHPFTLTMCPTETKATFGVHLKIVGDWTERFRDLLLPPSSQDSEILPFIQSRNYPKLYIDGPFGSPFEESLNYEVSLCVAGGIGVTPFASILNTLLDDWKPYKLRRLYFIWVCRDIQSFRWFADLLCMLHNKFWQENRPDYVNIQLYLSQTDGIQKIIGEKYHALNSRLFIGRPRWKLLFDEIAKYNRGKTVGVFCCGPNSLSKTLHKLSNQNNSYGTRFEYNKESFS

[10] = biological target: NADPH oxidase 5 (Homo sapiens) (UniProt Q96PH1); test: compounds shifting NOX5 Amplex Red fluorescence – cell-based, HEK293-NOX5, NOX inhibitor project, primary screen (AID 1161); conditions: HEK293-NOX5, ionomycin, 45 min, higher = more signal
Sequence of NADPH oxidase 5 (Homo sapiens) (Q96PH1 whole entry, looked up): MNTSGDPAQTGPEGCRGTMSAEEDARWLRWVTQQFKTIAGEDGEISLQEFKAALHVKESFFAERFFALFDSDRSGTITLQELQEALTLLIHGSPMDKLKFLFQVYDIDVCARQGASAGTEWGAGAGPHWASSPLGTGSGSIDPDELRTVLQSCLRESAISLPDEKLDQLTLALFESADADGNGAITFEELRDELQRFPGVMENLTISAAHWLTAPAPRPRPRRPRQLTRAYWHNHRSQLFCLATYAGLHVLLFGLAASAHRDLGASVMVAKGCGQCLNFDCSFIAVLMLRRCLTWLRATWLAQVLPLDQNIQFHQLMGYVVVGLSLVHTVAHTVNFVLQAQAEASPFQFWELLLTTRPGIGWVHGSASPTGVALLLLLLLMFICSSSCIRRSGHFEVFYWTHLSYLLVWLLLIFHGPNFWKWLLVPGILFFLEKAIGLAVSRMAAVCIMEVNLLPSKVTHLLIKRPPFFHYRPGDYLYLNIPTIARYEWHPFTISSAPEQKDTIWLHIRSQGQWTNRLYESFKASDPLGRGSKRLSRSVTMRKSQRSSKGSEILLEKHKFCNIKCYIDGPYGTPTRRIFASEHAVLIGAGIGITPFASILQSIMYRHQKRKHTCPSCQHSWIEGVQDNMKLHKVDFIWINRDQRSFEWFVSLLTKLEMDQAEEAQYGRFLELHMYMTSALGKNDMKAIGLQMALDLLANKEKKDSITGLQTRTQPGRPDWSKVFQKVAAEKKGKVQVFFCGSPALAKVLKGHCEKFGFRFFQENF

[11] = compound effects on lung adenocarcinoma cell viability – A549, calcein-AM fluorescence, 48 h, basal, profiling panel (AID 1162); conditions: higher = more signal; note: test concentration not given here
[12] = compound effects on differentiated 3T3-L1 adipocyte viability – cell-based, 3T3-L1 adipocytes, calcein-AM fluorescence, 48 h, basal, profiling panel (AID 1163); conditions: 3T3-L1 adipocytes viability, higher = more signal; note: test concentration not given here
[13] = compound effects on hepatocellular carcinoma cell viability – HepG2, calcein-AM fluorescence, 48 h, basal, profiling panel (AID 1164); conditions: higher = more signal; note: test concentration not given here
[14] = compound effects on multiple myeloma cell viability – MM1S, calcein-AM fluorescence, 48 h, basal, profiling panel (AID 1165); conditions: higher = more signal; note: test concentration not given here
[15] = calcein-AM signal in unstimulated myeloma cells – cell-based, calcein-AM fluorescence, 48 h, PK04 Diversity Set, profiling panel (AID 1166); conditions: RPMI8226 myeloma viability, higher = more signal;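 note: cells grown under basal conditions without added stimulus; test concentration not given here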
[16] = JC-1 mitochondrial signal, unstimulated HepG2 cells – cell-based, JC-1 fluorescence, 24 h, 100 nL compound, profiling panel (AID 1167); conditions: HepG2 mitochondrial potential, higher = more signal; note: test concentration not given here
[17] = JC-1 mitochondrial signal, unstimulated adipocytes – cell-based, JC-1 fluorescence, 3T3-L1 adipocytes, 24 h, 100 nL compound, profiling panel (AID 1168); conditions: JC-1 mitochondrial fluorescence, higher = more signal, called active from +8 up or from −8 down; note: test concentration not given here
[18] = JC-1 mitochondrial signal, unstimulated myeloma cells – cell-based, JC-1 fluorescence, RPMI8226, 24 h, 100 nL compound, profiling panel (AID 1169); conditions: JC-1 mitochondrial potential fluorescence, higher = more signal; note: test concentration not given here
[19] = JC-1 mitochondrial signal, unstimulated MM1S myeloma – cell-based, JC-1 fluorescence, 24 h, 100 nL compound, profiling panel (AID 1170); conditions: MM1S mitochondrial potential, higher = more signal; note: test concentration not given here
[20] = resazurin metabolic signal in A549 cells – cell-based, resazurin fluorescence, 24 h, PK04 Diversity Set, profiling panel (AID 1171); conditions: A549 viability, higher = more signal, called active from +8 up or from −8 down; note: test concentration not given here

SMILES	z-score [1]	composite z-score [2]	z-score [3]	z-score [4]	z-score [5]	z-score [6]	z-score [7]	z-score [8]	z-score [9]	z-score [10]	z-score [11]	z-score [12]	z-score [13]	z-score [14]	z-score [15]	z-score [16]	z-score [17]	z-score [18]	z-score [19]	z-score [20]
COc1ccc([Si](C)(C)[C@@H]2[C@@H](CCO)O[C@]3(C(=O)N(Cc4cccc(N5CCOC5=O)c4)c4ccccc43)[C@H]2C)cc1	-0.196 (inactive)	0.0357	31.3 (active)	29.8 (active)	-0.28 (inactive)	3.29 (inactive)	0.715	-0.327 (inactive)	2.15 (inactive)	1.98	-0.687	-0.514	-0.769	-2.11	-4.17	0.183	1.05 (inactive)	-0.978	-1.78	-1.76 (inactive)
COc1ccccc1CN1C(=O)c2ccccc2[C@@]2(Cc3ccccc3N(CCCN(C)C)C2=O)[C@@H]1c1ccc(CO)cc1	2 (inactive)	-0.152	0.599 (inactive)	-0.678 (inactive)	-0.795 (inactive)	-1.1 (inactive)	2.55	-0.841 (inactive)	-1.61 (inactive)	1.51	-0.733	1.31	-0.655	0.229	-0.0261	0.511	-0.459 (inactive)	0.00572	-0.343	-0.483 (inactive)
CN(C)C(=O)[C@]1(Cc2ccccc2)N=C(c2ccc(OCCCO)cc2)O[C@@H]1c1ccccc1N=[N+]=[N-]	0.554 (inactive)	0.008	32.4 (active)	34.9 (active)	1.96 (inactive)	4.27 (inactive)	0.0986	-1.46 (inactive)	-0.242 (inactive)	-1.36	-0.279	-0.336	-0.987	-3.2	-4.26	1.43	2.9 (inactive)	-1.18	-2.37	-1.75 (inactive)
CCCCC(=C=CC[C@@H](O)c1ccc(CO)o1)CCO	0.702 (inactive)	0.459	2.3 (inactive)	0.631 (inactive)	0.399 (inactive)	0.208 (inactive)	0.126	2.35 (inactive)	1.49 (inactive)	1.3	1.48	-0.186	0.376	-0.277	0.275	0.761	0.618 (inactive)	0.0267	0.321	1.28 (inactive)
CC(=O)NCCCC[C@@H]1NC(=O)[C@H]2C[C@@H](C(=O)O)[C@@H](c3ccc(O)cc3)N2C1=O	-0.73 (inactive)	0.249	2.25 (inactive)	2.24 (inactive)	-0.368 (inactive)	0.912 (inactive)	-1.14	1.61 (inactive)	0.625 (inactive)	1.64	-0.199	0.766	-0.14	-2.18	-1.3	0.237	0.328 (inactive)	-0.621	-1.55	0.273 (inactive)
CC1CC/C=C\[C@H]2OC34C=CCN(c5ccc6ccccc6c5)C(=O)[C@H]3N(CCO)C(=O)[C@@H]4C2C(=O)O1 (stereo not given in full)	-0.0648 (inactive)	0.552	3.56 (inactive)	0.531 (inactive)	0.15 (inactive)	0.357 (inactive)	0.21	1.43 (inactive)	1.04 (inactive)	2.4	-0.099	0.428	-0.303	1.01	-0.36	-0.438	-0.55 (inactive)	-0.0138	1.19	-0.573 (inactive)
COCCOC(=O)N1C(=O)[C@@]2(c3ccccc31)[C@H](C(=O)N1CCc3cc(OC)c(OC)cc3C1)[C@H]1C(=O)O[C@H](c3ccccc3)[C@H](c3ccccc3)N1[C@@H]2c1ccc(O)cc1	3.04 (inactive)	-0.0186	0.927 (inactive)	-0.751 (inactive)	-0.965 (inactive)	-1.93 (inactive)	2.38	0.571 (inactive)	0.549 (inactive)	1.2	2.4	1.1	1.76	0.275	0.0454	0.218	0.743 (inactive)	-0.69	0.0766	-0.223 (inactive)
O=C1O[C@@H](c2ccccc2)[C@@H](c2ccccc2)N2[C@@H](c3ccc(OCCO)cc3)[C@]3(C(=O)Nc4ccc(C#CC5=CCCCC5)cc43)[C@@H](C(=O)N3CCCCCCC3)[C@H]12	0.343 (inactive)	2.14	3.46 (inactive)	1.85 (inactive)	0.501 (inactive)	1.03 (inactive)	-0.262	0.463 (inactive)	0.159 (inactive)	0.293	-0.364	0.284	1.1	-0.446	-1.31	0.226	-4.13 (inactive)	-0.831	-1.14	-0.207 (inactive)
